# From the supplement of paper PMC8728848
# This is one part of a sample in which the strongest signals are shown more often than they occur.
# B1: GS7807G-bfa-506-18-506 (Bacteroides fragilis) (protein)
# chain: ASCDKFDEINTDPDATTKVTSSLLATGLLLDITSSSASKSFIYDELLAKQMAWGESMEDYQYNVFGRSGFGGYTTLINAQKMVESVSDDNVNAYDGLAHFIKAYKIFYMSMEMGDLPYEEALQGELGLVRPKYNTQKEVMNFILSDLETAYELFSTAKDFDGDPILGGSISKWKKATTAFQLKVLMHLSKKESDADLKVKERFARIVASGSLMESNEDNLQMKYADKANTVYPFHNTNTKHAGYAMLSTMLIDKFKATGDIRMFYYAKPAKAKLNEGVTADSWDAYIGTDPSLPFEQIEKAYATEQYSGFNARYTDYPSGEPVVRLGYAEQNFILAEAAVRGWISGDASAYYKKAIRAHMEFIASNTPDEEVYHHGHPITEEAIAAFLETPAIQLSGEKEEDIEKILTQRYLASFMQHPYDVYYDYRRTGYPVLPINPATNRNTMNDRLPMRWMYPKSESDYNLEHQNEALERQFGGVDDVNKLMWILQ
# How the values were obtained:
# Assay in all cases: glycan array binding signal (z-score within array); higher = stronger binding
# Conditions in all cases: glycan notation: IUPAC condensed, linker removed
# [1] = target: Fuc(a1-2)Gal(b1-3)GlcNAc(b1-2)Man(a1-3)[Fuc(a1-2)Gal(b1-3)GlcNAc(b1-2)Man(a1-6)]Man(b1-4)GlcNAc(b1-4)[Fuc(a1-6)]GlcNAc
# Summary of the method: (§1)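 Arrays were curated from the Consortium for Functional Glycomics database, 3228 in total, and kept only where the protein sequence was available. Binding is expressed as a within-array Z-score. This score was averaged across arrays of the same protein sequence at different concentrations or buffers and across linkers, and negative values can be read as non-binding.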
# [2] = target: Fuc(a1-2)Gal(b1-3)GlcNAc(b1-3)[Fuc(a1-2)Gal(b1-3)GlcNAc(b1-6)]GalNAc
# Summary of the method: as §1
# [3] = target: Fuc(a1-2)Gal(b1-3)GlcNAc(b1-3)[Gal(b1-4)GlcNAc(b1-6)]Gal(b1-4)Glc
# Summary of the method: as §1
# [4] = target: Fuc(a1-2)Gal(b1-3)GlcNAc(b1-3)[Neu5Ac(a2-6)Gal(b1-4)GlcNAc(b1-6)]Gal(b1-4)Glc
# Summary of the method: as §1
# [5] = target: Fuc(a1-2)Gal(b1-3)[Fuc(a1-4)]GlcNAc(b1-2)Man(a1-3)[Fuc(a1-2)Gal(b1-3)[Fuc(a1-4)]GlcNAc(b1-2)Man(a1-3)]Man(b1-4)GlcNAc(b1-4)GlcNAc
# Summary of the method: as §1
# [6] = target: Fuc(a1-2)Gal(b1-4)[Fuc(a1-3)]GlcNAc(b1-3)[Neu5Ac(a2-6)Gal(b1-4)GlcNAc(b1-6)]Gal(b1-4)Glc
# Summary of the method: as §1
# [7] = target: Fuc(a1-2)[Gal(a1-3)]Gal(b1-3)GalNAc(b1-3)Gal(a1-4)Gal(b1-4)Glc
# Summary of the method: as §1
# [8] = target: Fuc(a1-2)[Gal(a1-3)]Gal(b1-4)GlcNAc(b1-2)Man(a1-3)[Fuc(a1-2)[Gal(a1-3)]Gal(b1-4)GlcNAc(b1-2)Man(a1-6)]Man(b1-4)GlcNAc(b1-4)GlcNAc
# Summary of the method: as §1
# [9] = target: Fuc(a1-2)[Gal(a1-3)]Gal(b1-4)GlcNAc(b1-3)[Fuc(a1-2)[Gal(a1-3)]Gal(b1-4)GlcNAc(b1-6)]GalNAc
# Summary of the method: as §1
# [10] = target: Fuc(a1-2)[GalNAc(a1-3)]Gal(b1-4)GlcNAc(b1-2)Man
# Summary of the method: as §1
# [11] = target: Fuc(a1-2)[GalNAc(a1-3)]Gal(b1-4)GlcNAc(b1-3)Gal(b1-4)GlcNAc(b1-3)Gal(b1-4)GlcNAc
# Summary of the method: as §1
# [12] = target: Fuc(a1-3)[Gal(b1-4)]GlcNAc(b1-2)Man
# Summary of the method: as §1
# [13] = target: Fuc(a1-3)[Gal(b1-4)]GlcNAc(b1-2)Man(a1-3)[Fuc(a1-3)[Gal(b1-4)]GlcNAc(b1-2)Man(a1-6)]Man(b1-4)GlcNAc(b1-4)[Fuc(a1-6)]GlcNAc
# Summary of the method: as §1
# [14] = target: Fuc(a1-3)[Gal(b1-4)]GlcNAc(b1-3)Gal(b1-3)[Fuc(a1-4)]GlcNAc
# Summary of the method: as §1
# [15] = target: Fuc(a1-3)[Gal3S(b1-4)]Glc
# Summary of the method: as §1
# Gal(a1-2)Gal = target: Gal(a1-2)Gal
# Summary of the method: as §1
# [16] = target: Gal(a1-3)Gal(b1-3)GlcNAc(b1-2)Man(a1-3)[Gal(a1-3)Gal(b1-3)GlcNAc(b1-2)Man(a1-6)]Man(b1-4)GlcNAc(b1-4)GlcNAc
# Summary of the method: as §1
# [17] = target: Gal(a1-3)Gal(b1-3)GlcNAc(b1-6)GalNAc
# Summary of the method: as §1
# Gal(b1-3)GalNAc(b1-3)Gal = target: Gal(b1-3)GalNAc(b1-3)Gal
# Summary of the method: as §1
# [18] = target: Gal(b1-3)GlcNAc(b1-2)Man(a1-3)[Gal(b1-3)GlcNAc(b1-2)Man(a1-6)]Man(b1-4)GlcNAc(b1-4)[Fuc(a1-6)]GlcNAc
# Summary of the method: as §1
# [19] = target: Gal(b1-3)GlcNAc(b1-3)Gal(b1-4)GlcNAc
# Summary of the method: as §1
# [20] = target: Gal(b1-3)GlcNAc(b1-6)[Gal(b1-3)]GalNAc
# Summary of the method: as §1
# Gal(b1-3)GlcNAc6S = target: Gal(b1-3)GlcNAc6S
# Summary of the method: as §1
# [21] = target: Gal(b1-4)GalNAc(a1-3)[Fuc(a1-2)]Gal(b1-4)GlcNAc
# Summary of the method: as §1
# [22] = target: Gal(b1-4)GlcNAc(b1-2)Man(a1-3)[Gal(b1-4)GlcNAc(b1-2)Man(a1-6)]Man(b1-4)GlcNAc(b1-4)[Fuc(a1-6)]GlcNAc
# Summary of the method: as §1
# [23] = target: Gal(b1-4)GlcNAc(b1-2)Man(a1-3)[Man(a1-6)]Man(b1-4)GlcNAc(b1-4)GlcNAc
# Summary of the method: as §1
# [24] = target: Gal(b1-4)GlcNAc(b1-3)Gal(b1-3)GlcNAc
# Summary of the method: as §1
# [25] = target: Gal(b1-4)GlcNAc(b1-3)Gal(b1-4)GlcNAc(b1-3)Gal(b1-4)GlcNAc(b1-2)Man(a1-3)[Gal(b1-4)GlcNAc(b1-3)Gal(b1-4)GlcNAc(b1-3)Gal(b1-4)GlcNAc(b1-2)Man(a1-6)]Man(b1-4)GlcNAc(b1-4)[Fuc(a1-6)]GlcNAc
# Summary of the method: as §1
binder,measurement,setting,value
B1,glycan array binding signal (z-score),[1],0.142
same,glycan array binding signal (z-score),[2],3.91
same,glycan array binding signal (z-score),[3],0.516
same,glycan array binding signal (z-score),[4],-0.857
same,glycan array binding signal (z-score),[5],0.421
same,glycan array binding signal (z-score),[6],-0.781
same,glycan array binding signal (z-score),[7],-0.536
same,glycan array binding signal (z-score),[8],3.93
same,glycan array binding signal (z-score),[9],0.293
same,glycan array binding signal (z-score),[10],-0.111
same,glycan array binding signal (z-score),[11],-0.91
same,glycan array binding signal (z-score),[12],0.315
same,glycan array binding signal (z-score),[13],1.51
same,glycan array binding signal (z-score),[14],-0.716
same,glycan array binding signal (z-score),[15],-0.945
same,glycan array binding signal (z-score),Gal(a1-2)Gal,-0.863
same,glycan array binding signal (z-score),[16],4.66
same,glycan array binding signal (z-score),[17],1.31
same,glycan array binding signal (z-score),Gal(b1-3)GalNAc(b1-3)Gal,-0.588
same,glycan array binding signal (z-score),[18],2.73
same,glycan array binding signal (z-score),[19],-0.493
same,glycan array binding signal (z-score),[20],-0.028
same,glycan array binding signal (z-score),Gal(b1-3)GlcNAc6S,0.702
same,glycan array binding signal (z-score),[21],-0.448
same,glycan array binding signal (z-score),[22],2.53
same,glycan array binding signal (z-score),[23],1.4
same,glycan array binding signal (z-score),[24],0.201
same,glycan array binding signal (z-score),[25],5.99
